Inconclusive results are not listed. The source made the active and inactive calls. Rule for the calls: active = hit-call score of the fitted dose curve at least 0.9, where 1 is the maximum; inconclusive = response in the unintended direction; inactive = score below 0.9.
The molecules below were run against Estrogen-related receptor gamma (Homo sapiens) (UniProt P62508) (assay: ATG_ERRg_TRANS: Attagene TRANS-FACTORIAL HepG2 Assay for human Estrogen-Related Receptor gamma (ERRg) (AID 2282977;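 note: hits increase reporter signal over DMSO so potencies reflect activators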)). Conditions: HepG2 Attagene TRANS reporter, ERRg transactivation.
Estrogen-related receptor gamma (Homo sapiens), sequence (P62508 whole entry, looked up): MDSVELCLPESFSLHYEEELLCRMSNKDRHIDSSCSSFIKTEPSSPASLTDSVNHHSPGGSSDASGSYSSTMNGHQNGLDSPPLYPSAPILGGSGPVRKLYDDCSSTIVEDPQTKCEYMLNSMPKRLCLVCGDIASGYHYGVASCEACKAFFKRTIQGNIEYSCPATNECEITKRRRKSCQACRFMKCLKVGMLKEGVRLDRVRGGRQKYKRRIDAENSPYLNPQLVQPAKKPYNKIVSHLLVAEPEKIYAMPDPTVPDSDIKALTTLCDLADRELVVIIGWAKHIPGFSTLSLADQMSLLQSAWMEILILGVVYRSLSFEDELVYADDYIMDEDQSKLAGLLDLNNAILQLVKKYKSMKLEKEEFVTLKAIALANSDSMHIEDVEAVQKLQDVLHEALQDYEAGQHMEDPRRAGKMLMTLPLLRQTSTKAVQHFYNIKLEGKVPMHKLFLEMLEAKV
Description: ATG_TRANS is a cell-based, multiplexed-readout assay that uses HepG2, a human liver cell line, with measurements taken at 24 hours after chemical dosing in a 24-well plate.ATG_ERRg_TRANS is one of 30 assay component(s) measured or calculated from the ATG_TRANS assay. It is designed to make measurements of mRNA induction, a form of inducible reporter, as detected with fluorescence intensity signals by Reverse transcription polymerase chain reaction (RT-PCR) and Capillary electrophoresis technology.Data from the assay component ATG_ERRg_TRANS was analyzed into 1 assay endpoint. This assay endpoint, ATG_ERRg_TRANS, was analyzed in the positive analysis fitting direction relative to DMSO as the negative control and baseline of activity. Using a type of inducible reporter, measures of mRNA for gain-of-signal activity can be used to understand the reporter gene at the transcription factor-level as they relate to the gene ESRRG. Furthermore, this assay endpoint can be referred to as a primary readout, because this assay has produced multiple assay endpoints where this one serves a reporter gene function. To generalize the intended target to other relatable targets, this assay endpoint is annotated to the nuclear receptor intended target family, where the subfamily is steroidal.
Human liver HepG2 cells are transiently transfected with multiple reporter transcription units (MRTUs) in 6-well plates using FuGene 6 reagent (Roche; 3 ml FuGene/1 mg DNA). The MRTU constructs are regulated by a cis-regulating element (promoter). […] A major difference between the CIS and TRANS system is that in CIS activities of endogenous TFs are measured, whereas the TRANS assay evaluates changes in activities of exogenous, chimeric NR-Gal4 proteins. […] At the end of 24 hour incubation, total RNA was isolated using TriZol reagent (Invitrogen). The isolated RNA is then reverse-transcribed using oligo(dT) primer and Mo-MLV reverse transcriptase (Invitrogen) with DNAse I (Ambion) treatment for 30 min. The one-tenth of the produced cDNA was amplified by PCR using Taq DNA polymerase (Invitrogen) and two reporter sequence-specific primers. The PCR products were fluorescently labeled by primer extension with 6-arboxyfluorescein (6-FAM) 5'-labeled reporter sequence-specific primer (2 min at 95 C, 20 s at 68 C and 10 min at 72 C) and these products were digested with 5U of HpaI (New England Biolabs) for 2h at 37 C. The fragments were purified using Qiaquick PCR columns (Qiagen), analyzed on an ABI 3130xL genetic analyzer (Applied Biosystems) with peak positions identified by using a set of X-rhodamine (ROX)-labeled MapMarker1000 molecular weight standards (BioVentures). The raw capillary electrophoresis data was processed using Attagraph software (Attagene).

| Structure (SMILES) | outcome |
| --- | --- |
| CCc1ccc(C(=O)NN(C(=O)c2cc(C)cc(C)c2)C(C)(C)C)cc1 | inactive |
| Oc1cc(Cl)ccc1Oc1ccc(Cl)cc1Cl | inactive |
| CC(C)N(C(=O)COc1nnc(C(F)(F)F)s1)c1ccc(F)cc1 | inactive |
| CCOc1nc(NC)nc(NC(=O)NS(=O)(=O)c2ccccc2C(=O)OC)n1 | inactive |
| O=C(NC(=O)c1c(F)cccc1F)Nc1ccc(OC(F)(F)C(F)OC(F)(F)F)c(Cl)c1 (stereo unspecified) | inactive |
| CCC(C)(C)C(=O)OC1=C(c2ccc(Cl)cc2Cl)C(=O)OC12CCCCC2 | inactive |
| Cc1cc(C)nc(NC(=O)NS(=O)(=O)c2ccccc2C(=O)OC2COC2)n1 | inactive |
| CCOCN(C(=O)CCl)c1c(C)cccc1CC | inactive |
| CC1(C)C(C=C(Cl)Cl)C1C(=O)OC(C#N)c1ccc(F)c(Oc2ccccc2)c1 (stereo unspecified) | inactive |
| O=C(Nc1ccccc1)Nc1cnns1 | inactive |
| CC(C)OC(=O)Nc1cccc(Cl)c1 | inactive |
| CCC(C)(NC(=O)c1cc(Cl)c(C)c(Cl)c1)C(=O)CCl (stereo unspecified) | inactive |
| COC(=O)c1ccccc1CS(=O)(=O)NC(=O)Nc1nc(OC)cc(OC)n1 | inactive |
| CC(C)(C)C(O)/C(=C\c1ccc(Cl)cc1Cl)n1cncn1 (stereo unspecified) | inactive |
| CCS(=O)(=O)c1cccnc1S(=O)(=O)NC(=O)Nc1nc(OC)cc(OC)n1 | inactive |
| O=S(=O)(O)C(F)(F)C(F)(F)C(F)(F)C(F)(F)C(F)(F)C(F)(F)C(F)(F)C(F)(F)F | inactive |
| CCN(CC)C(=O)SCc1ccc(Cl)cc1 | inactive |
| C[C@H]1[C@H](c2ccc(Cl)cc2)SC(=O)N1C(=O)NC1CCCCC1 | inactive |
| ClC1C(Cl)C(Cl)C(Cl)C(Cl)C1Cl (stereo unspecified) | inactive |
| CCCN(CCOc1c(Cl)cc(Cl)cc1Cl)C(=O)n1ccnc1 | inactive |
| OCCOc1ccccc1 | inactive |
